# Measured values published in PubChem BioAssay AID1224852 (National Center for Advancing Translational Sciences (NCATS), 2016).
# Results filed as inconclusive are left out. The source made the active and inactive calls. Calls come from the whole dose curve; as a rule, active = well fitted curve in the direction sought with a large enough effect (not every such curve was filed as active); inconclusive = small, poorly fitted or top-dose-only effect, or effect the other way, or another doubt; inactive = no such curve, though single readings can be large or run the other way.
# Experiment: Cell viability assay for measurement of the protective activity of small molecules against cell death caused by Zika virus infection in human neural progenitor cells (hNPCs)
# Details: hNPC ZIKV-induced death protection, ATP luminescence, 72 h; series mostly up to 46.1 µM
# From the text: National Center for Advancing Translational Sciences [NCATS] Johns Hopkins University School of Medicine Florida State University Assay Overview: Zika virus infection causes cell death in certain cell types including human neural progenitor cells (hNPCs), astrocytes, and astrocytoma cell line (SNB-19). This cell viability assay measures the ATP content (level) in human neural progenitor cells (hNPCs) using a luminescence readout that is proportional to viable cell numbers. Decrease in the luminescence signal after Zika virus infection indicates the cell death caused by Zika virus. Small molecule inhibitors […] the decreased luminescence signal after Zika virus infection, indicating the protective effect of that small molecule on the cell death caused by Zika virus infection. This observed protective effect of small molecules against Zika virus induced cell death may result from inhibition of virus replication or cellular response to the virus infection.
# Assay Protocol Summary: The medium for hNPCs consists of DMEM/F12, N2 supplement (ThermoFisher, Cat.# 17502048), NEAA (ThermoFisher, Cat. # 11140050), 2 ug/ml heparin, 2 uM cyclopamine, and B27 (ThermoFisher, Cat. # 17504044). The ATP content assay kit (PerkinElmer, Cat.# 6016731) was used to determine cell viability. The reagent was reconstituted and prepared as described by the manufacturer. Cells were seeded in 384- or 1536-well assay plates and cultured at 37 C with 5% CO2 for 16 to 20 hours. The typical cell seeding density in the 1536-well plate assay is 350 cells/well in 3 ul medium for hNPCs in the tissue cultured treated/PDL coated plates. Compounds were added to cells and incubated for one hour before addition of ZIKV solution to cells (2 FFU/cell). After incubation at 37 C with 5% CO2 for 72 hours, the reagent mixture of the ATP content assay kit was added to each well, followed by incubation at room temperature for 10 minutes. The luminescence intensity of the assay plates was measured using a ViewLux plate reader (PerkinElmer). […] The percentage inhibitions of the decreased cell viability by small molecule inhibitors were then calculated.
row,Compound,outcome
1,CC(=NNC(=S)N1CCC1)c1ccccn1,inactive
2,CCCS(=O)c1ccc2nc(NC(=O)OC)[nH]c2c1 (stereo not given),inactive
3,CN(C)c1cc(NC(=O)CNC(C)(C)C)c(O)c2c1C[C@@H]1C[C@H]3[C@H](N(C)C)C(=O)C(C(N)=O)=C(O)[C@@]3(O)C(=O)C1=C2O,inactive
4,Nc1nc2ccc([N+](=O)[O-])cc2s1,inactive
5,CC(C)OC(=O)CCCC=CC[C@@H]1[C@H](C=C[C@@H](O)COc2cccc(C(F)(F)F)c2)[C@H](O)C[C@@H]1O,inactive
6,O=c1oc2cc(O)ccc2s1,inactive
7,O=c1c(-c2ccc(O)cc2)coc2cc(O)ccc12,inactive
8,CNC(=O)c1ccccc1Sc1ccc2c(/C=C/c3ccccn3)n[nH]c2c1,inactive
9,O=C(O)[C@@H](c1ccc(OCc2ccc3ccccc3n2)cc1)C1CCCC1,inactive
10,O=C(/C=C/c1ccc(O)cc1)c1ccc(O)cc1O,inactive
11,Cc1c(N)c(=O)n(-c2ccccc2)n1C,inactive
12,Nc1c(S(=O)(=O)O)cc(Nc2ccc(Nc3nc(Cl)nc(Nc4ccc(S(=O)(=O)O)cc4)n3)c(S(=O)(=O)O)c2)c2c1C(=O)c1ccccc1C2=O,inactive
13,COCCn1c2c([n+](Cc3cnccn3)c1C)C(=O)c1ccccc1C2=O,inactive
14,O=C(O)c1cc([N+](=O)[O-])ccc1NCCCc1ccccc1,inactive
15,CN(C)c1ccc(C(=C2C=CC(=[N+](C)C)C=C2)c2ccccc2)cc1,inactive
16,O=C(OCc1ccccc1)c1ccc(O)cc1,inactive
17,O=C(/C=C/c1ccccc1)NCCO,inactive
18,N[C@H](CSC(c1ccccc1)(c1ccccc1)c1ccccc1)C(=O)O,inactive
19,COc1ccc(-c2cc(=S)ss2)cc1,inactive
20,NC1CCC(Nc2nc(Nc3ccc(C(=O)N4CCCCC4)cc3)c3ncn(-c4cccc(F)c4)c3n2)CC1 (stereo not given),inactive

row,Compound,outcome
1,O=c1[nH]nc(Sc2ncc([N+](=O)[O-])s2)n1-c1ccc2c(c1)OCCO2,inactive
2,CC(O)=C(C#N)C(=O)Nc1ccc(C(F)(F)F)cc1,inactive
3,Nc1ccc(-c2ccc3ccccc3n2)cc1,inactive
4,Nc1ccc(O)c(C(=O)O)c1,inactive
5,CS(=O)(=O)c1ccc(-c2cn3ccccc3n2)cc1,inactive
6,CC(C(=O)O)c1ccc(C(=O)c2ccccc2)s1 (stereo not given),inactive
7,O=C(CS)Nc1ccccc1,inactive
8,CCCC(=O)OC[C@@H](OC(=O)CCC)[C@@H](OC(=O)CCC)[C@H](Cn1c2nc(=O)[nH]c(=O)c-2nc2cc(C)c(C)cc21)OC(=O)CCC,inactive
9,CC=CC[C@@H](C)C(=O)[C@H]1C(=O)N[C@@H](C(C)C)C(=O)N(C)CC(=O)N(C)[C@@H](CC(C)C)C(=O)N[C@@H](C(C)C)C(=O)N(C)[C@@H](CC(C)C)C(=O)N[C@@H](C)C(=O)N[C@H](C)C(=O)N(C)[C@@H](CC(C)C)C(=O)N(C)[C@@H](CC(C)C)C(=O)N(C)[C@@H](C(C)C)C(=O)N1C,inactive
10,O=C(O)c1cccc(-c2noc(-c3ccccc3F)n2)c1,inactive
11,Cc1ccc(O)c(-n2nc3ccccc3n2)c1,inactive
12,O=c1c2ccccc2nc2n1CCc1c-2[nH]c2ccccc12,inactive
13,Cc1ccc2c(n1)Oc1ccc(C(C)C(=O)OCC(=O)N(C)C)cc1C2 (stereo not given),inactive
14,CNC1[C@H](O)C(O[C@@H]2C(O)C(O[C@H]3O[C@H]([C@@H](C)NC)CC[C@H]3N)[C@@H](N)C[C@H]2N)OC[C@]1(C)O (stereo not given in full),inactive
15,CC(=Cc1ccccc1)C=C1SC(=S)N(CC(=O)O)C1=O,inactive
16,CCOC1OC(=O)C[C@H]1NC(=O)[C@@H]1CCCN1C(=O)[C@@H](NC(=O)c1ccc(N)c(Cl)c1)C(C)(C)C (stereo not given in full),inactive
17,Cc1cccc(/C=C/c2ccccc2)n1,inactive
18,CCN1CCC(n2cc(CNc3cc(Cl)c4ncc(C#N)c(Nc5ccc(F)c(Cl)c5)c4c3)nn2)CC1,inactive
19,Clc1ccccc1-c1nc(-c2ccncc2)no1,inactive
20,COc1cccc2c1C(=O)c1c(O)c3c(c(O)c1C2=O)C[C@@](O)(C(=O)CO)C[C@@H]3O[C@H]1C[C@H](N)[C@H](O[C@@H]2CCCCO2)[C@H](C)O1,inactive
